Records with an inconclusive call do not appear. Activity calls are given as the source filed them. The calls were made as follows: active = hit-call score of the fitted dose curve at least 0.9, where 1 is the maximum; inconclusive = response in the unintended direction; inactive = score below 0.9.
Experiments:
NCBI gene 24521 = experiment: NVS_IC_rKATPCh: NovaScreen (NVS) Ion Channel Assay for rat Potassium Channel, ATP-Sensitive (KATPCh) (AID 2283319)
Method in brief: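 Primary duplicate screen at 25 uM, then singleton concentration series to 50 uM maximum, in a rat cortex membrane radioligand displacement assay. Binding measured by filtration and scintillation 2 h post-dose; DMSO baseline.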

[1] = biological target: bovine Gamma-Aminobutyric Acid Type A Receptor BDZ, alpha 1 site (GABARa1), GABRA1 (gene 780973) (UniProt P08219); experiment: NVS_LGIC_bGABARa1: NovaScreen (NVS) Ligand-Gated Ion Channel Assay for bovine Gamma-Aminobutyric Acid Type A Receptor BDZ, alpha 1 site (GABARa1) (AID 2283321)
Chain of bovine Gamma-Aminobutyric Acid Type A Receptor BDZ, alpha 1 site (GABARa1), GABRA1 (gene 780973) (P08219 whole entry, looked up): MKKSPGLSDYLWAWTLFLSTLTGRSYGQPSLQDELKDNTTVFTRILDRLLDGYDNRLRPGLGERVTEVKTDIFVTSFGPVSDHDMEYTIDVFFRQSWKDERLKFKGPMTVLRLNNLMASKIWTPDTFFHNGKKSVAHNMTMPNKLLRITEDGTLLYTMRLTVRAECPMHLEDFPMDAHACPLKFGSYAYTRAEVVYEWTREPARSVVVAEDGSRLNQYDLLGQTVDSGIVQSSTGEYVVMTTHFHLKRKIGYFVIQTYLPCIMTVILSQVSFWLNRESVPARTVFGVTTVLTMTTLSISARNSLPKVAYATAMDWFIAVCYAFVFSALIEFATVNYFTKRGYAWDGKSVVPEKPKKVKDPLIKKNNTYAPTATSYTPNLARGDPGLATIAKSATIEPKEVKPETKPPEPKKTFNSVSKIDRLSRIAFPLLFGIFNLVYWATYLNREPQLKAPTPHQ
Method in brief: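 Bovine cortex membrane preparation, benzodiazepine site on GABA-A alpha1; specific radioligand displacement read after 0.75 h by filtration and scintillation. Screen at 25 uM, then singleton titrations up to 50 uM; DMSO baseline.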

[2] = biological target: bovine Gamma-Aminobutyric Acid Type A Receptor BDZ, alpha 5 site (GABARa5), GABRA5 (gene 523515) (UniProt Q08E50); experiment: NVS_LGIC_bGABARa5: NovaScreen (NVS) Ligand-Gated Ion Channel Assay for bovine Gamma-Aminobutyric Acid Type A Receptor BDZ, alpha 5 site (GABARa5) (AID 2283323)
Chain of bovine Gamma-Aminobutyric Acid Type A Receptor BDZ, alpha 5 site (GABARa5), GABRA5 (gene 523515) (Q08E50 whole entry, looked up): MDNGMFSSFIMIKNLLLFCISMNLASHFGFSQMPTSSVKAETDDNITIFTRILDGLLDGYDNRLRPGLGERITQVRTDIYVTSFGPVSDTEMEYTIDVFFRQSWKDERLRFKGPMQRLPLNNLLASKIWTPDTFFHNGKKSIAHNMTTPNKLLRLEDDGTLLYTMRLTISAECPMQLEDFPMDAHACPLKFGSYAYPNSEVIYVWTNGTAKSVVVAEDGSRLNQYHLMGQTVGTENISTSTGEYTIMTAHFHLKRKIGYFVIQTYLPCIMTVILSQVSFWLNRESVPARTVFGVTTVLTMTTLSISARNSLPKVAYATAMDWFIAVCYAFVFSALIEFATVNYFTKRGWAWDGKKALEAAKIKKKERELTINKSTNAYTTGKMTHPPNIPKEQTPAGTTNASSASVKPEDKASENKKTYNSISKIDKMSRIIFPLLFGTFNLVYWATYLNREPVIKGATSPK
Method in brief: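 Tested first in duplicate at a single 25 uM, with hits re-run in concentration series to a 50 uM maximum. Bovine hippocampal membranes; specific radioligand displacement measured by filter scintillation counting 1 hr post-dose.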

[3] = biological target: bovine Gamma-Aminobutyric Acid Type A Receptor Agonist (GABAR Agonist), GABRA1 (gene 780973) (UniProt P08219); experiment: NVS_LGIC_bGABAR_Agonist: NovaScreen (NVS) Ligand-Gated Ion Channel Assay for bovine Gamma-Aminobutyric Acid Type A Receptor Agonist (GABAR Agonist) (AID 2283338)
Chain of bovine Gamma-Aminobutyric Acid Type A Receptor Agonist (GABAR Agonist), GABRA1 (gene 780973) (P08219 whole entry, looked up): as the sequence (P08219 whole entry, looked up) above
Method in brief: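 Radioligand binding to bovine cerebellar membranes in agonist format, read by filter-based scintillation counting after 1 h. Primary screen in duplicate at 25 uM, with actives followed in concentration series. Gain of signal versus DMSO.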

[4] = biological target: rat Oxytocin Receptor (OXT), Oxtr (gene 25342) (UniProt P70536); experiment: NVS_GPCR_rOXT: NovaScreen (NVS) G Protein-Coupled Receptor Assay for rat Oxytocin Receptor (OXT) (AID 2283330)
Chain of rat Oxytocin Receptor (OXT), Oxtr (gene 25342) (P70536 whole entry, looked up): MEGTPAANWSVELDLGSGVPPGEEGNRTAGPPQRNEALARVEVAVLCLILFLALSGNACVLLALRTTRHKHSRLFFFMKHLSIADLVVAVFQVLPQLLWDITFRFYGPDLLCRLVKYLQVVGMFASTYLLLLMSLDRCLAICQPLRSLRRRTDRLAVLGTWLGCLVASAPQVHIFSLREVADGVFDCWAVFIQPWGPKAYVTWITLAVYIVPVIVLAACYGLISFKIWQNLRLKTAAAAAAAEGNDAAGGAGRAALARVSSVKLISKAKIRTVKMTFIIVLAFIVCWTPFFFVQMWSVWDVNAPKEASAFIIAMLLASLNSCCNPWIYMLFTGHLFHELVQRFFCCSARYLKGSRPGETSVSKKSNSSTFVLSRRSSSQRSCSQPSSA
Method in brief: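 Binding to rat uterine membrane receptor was followed by scintillation counting of filter-trapped radioligand after 1 h. A 25 uM duplicate single-point screen preceded concentration series with a top of 50 uM. Signal loss was analysed relative to DMSO.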

NCBI gene 100848466 = experiment: NVS_NR_bPR: NovaScreen (NVS) Nuclear Receptor Binding Assay for bovine Progextron Receptor (PR) (AID 2283343);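 as to AC50: actives lower bound radioligand signal below DMSO meaning displacement of the label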
Method in brief: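 Steps: bovine uterine membranes were dosed with chemical alongside radioligand, incubated 18 hours, then radiodetected by scintillation counting. Initial testing used 25 uM in duplicate; confirmed actives were rerun as concentration series.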

[5] = biological target: human Serotonin, 5-Hydroxytryptamine Receptor 3 (5HT3), HTR3A (gene 3359) (UniProt P46098); experiment: NVS_LGIC_h5HT3: NovaScreen (NVS) Ligand-Gated Ion Channel Assay for human Serotonin, 5-Hydroxytryptamine Receptor 3 (5HT3) (AID 2283325)
Chain of human Serotonin, 5-Hydroxytryptamine Receptor 3 (5HT3), HTR3A (gene 3359) (P46098 whole entry, looked up): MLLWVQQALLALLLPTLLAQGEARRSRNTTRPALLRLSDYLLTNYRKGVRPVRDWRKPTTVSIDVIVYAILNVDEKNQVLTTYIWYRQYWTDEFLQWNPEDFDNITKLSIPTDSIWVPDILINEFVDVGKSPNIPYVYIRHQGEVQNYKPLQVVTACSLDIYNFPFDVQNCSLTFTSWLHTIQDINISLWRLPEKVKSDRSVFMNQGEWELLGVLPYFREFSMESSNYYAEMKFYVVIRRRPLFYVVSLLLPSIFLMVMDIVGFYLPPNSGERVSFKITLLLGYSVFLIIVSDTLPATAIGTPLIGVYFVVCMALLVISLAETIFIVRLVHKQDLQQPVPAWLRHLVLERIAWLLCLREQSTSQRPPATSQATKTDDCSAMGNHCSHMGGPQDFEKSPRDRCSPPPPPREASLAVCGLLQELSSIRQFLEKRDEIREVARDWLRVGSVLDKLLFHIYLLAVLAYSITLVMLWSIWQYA
Method in brief: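 Initially tested at 25 uM in duplicate, then up to 50 uM in concentration-response for actives, compounds competed with a radioligand for HEK293-derived human 5-HT3 receptor. Bound counts were measured by filtration and scintillation at 1 h; loss of signal versus DMSO.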

[6] = biological target: rat Glutamate, NMDA Agonist Site (GluNMDA), Grin1 (gene 24408) (UniProt P35439); experiment: NVS_LGIC_rGluNMDA_Agonist: NovaScreen (NVS) Ligand-Gated Ion Channel Assay for rat Glutamate, NMDA Agonist Site (GluNMDA) (AID 2283327)
Method in brief: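 Radioligand displacement at the agonist site on rat forebrain membrane preparations, read by filter scintillation after 1 h. Chemicals were first run at 25 uM in duplicate; those passing threshold were titrated to a 50 uM maximum.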

[7] = biological target: human Constitutive Androstane Receptor (CAR), NR1I3 (gene 9970) (UniProt Q14994); experiment: NVS_NR_hCAR_Agonist: NovaScreen (NVS) Nuclear Receptor Binding Assay for human Constitutive Androstane Receptor Agonism (CAR) (AID 2283328)
Chain of human Constitutive Androstane Receptor (CAR), NR1I3 (gene 9970) (Q14994 whole entry, looked up): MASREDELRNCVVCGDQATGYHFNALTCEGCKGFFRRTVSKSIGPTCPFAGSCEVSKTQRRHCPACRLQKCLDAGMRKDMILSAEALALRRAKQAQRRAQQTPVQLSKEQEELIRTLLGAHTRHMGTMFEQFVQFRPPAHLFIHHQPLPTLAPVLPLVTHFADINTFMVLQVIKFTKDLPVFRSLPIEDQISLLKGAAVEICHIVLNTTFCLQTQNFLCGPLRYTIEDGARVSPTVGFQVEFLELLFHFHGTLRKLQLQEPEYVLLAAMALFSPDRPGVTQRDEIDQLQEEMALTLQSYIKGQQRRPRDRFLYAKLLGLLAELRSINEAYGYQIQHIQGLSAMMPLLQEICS
Method in brief: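 Actives from a 25 uM duplicate screen were retested in singleton concentration series to 50 uM max. Biochemical TR-FRET assay on extracted CAR protein measured 1 h post-dose, with signal increase over DMSO control.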

[8] = biological target: human Androgen Receptor (AR), AR (gene 367) (UniProt P10275); experiment: NVS_NR_hAR: NovaScreen (NVS) Nuclear Receptor Binding Assay for human Androgen Receptor (AR) (AID 2283332)
Chain of human Androgen Receptor (AR), AR (gene 367) (P10275 whole entry, looked up): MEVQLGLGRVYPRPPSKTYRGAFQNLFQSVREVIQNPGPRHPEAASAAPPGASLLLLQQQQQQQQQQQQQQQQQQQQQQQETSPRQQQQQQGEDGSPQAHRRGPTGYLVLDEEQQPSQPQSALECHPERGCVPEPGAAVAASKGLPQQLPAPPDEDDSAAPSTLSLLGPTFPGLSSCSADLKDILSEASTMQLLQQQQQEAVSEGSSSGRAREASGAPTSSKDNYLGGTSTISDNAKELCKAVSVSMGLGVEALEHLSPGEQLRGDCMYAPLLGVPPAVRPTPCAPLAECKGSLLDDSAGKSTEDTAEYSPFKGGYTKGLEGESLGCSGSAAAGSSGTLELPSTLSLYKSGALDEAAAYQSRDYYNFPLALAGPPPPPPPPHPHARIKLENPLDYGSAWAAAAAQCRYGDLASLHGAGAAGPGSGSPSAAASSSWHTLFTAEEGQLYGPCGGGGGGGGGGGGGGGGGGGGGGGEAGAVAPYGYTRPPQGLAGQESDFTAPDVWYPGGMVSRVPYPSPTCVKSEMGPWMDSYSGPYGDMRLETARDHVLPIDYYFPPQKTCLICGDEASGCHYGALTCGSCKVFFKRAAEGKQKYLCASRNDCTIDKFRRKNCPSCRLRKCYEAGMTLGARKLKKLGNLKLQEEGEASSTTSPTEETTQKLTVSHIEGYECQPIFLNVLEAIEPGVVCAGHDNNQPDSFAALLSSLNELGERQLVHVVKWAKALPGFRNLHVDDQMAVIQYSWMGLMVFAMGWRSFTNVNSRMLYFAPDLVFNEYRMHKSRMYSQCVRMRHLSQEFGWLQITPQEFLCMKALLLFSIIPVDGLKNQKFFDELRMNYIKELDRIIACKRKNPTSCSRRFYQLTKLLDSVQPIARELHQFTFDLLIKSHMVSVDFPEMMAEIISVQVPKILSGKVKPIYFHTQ
Method in brief: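 Actives from a duplicate 25 uM single-point screen went on to concentration series. Read-out after 20 h was scintillation counting of displaced radioligand in LnCAP extract, with DMSO as baseline.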

[9] = biological target: Voltage-gated inwardly rectifying potassium channel KCNH2 (Homo sapiens) (UniProt Q12809); experiment: NVS_IC_hKhERGCh: NovaScreen (NVS) Ion Channel Assay for human Potassium Channel ERG (KhERGCh) (AID 2283333)
Chain of Voltage-gated inwardly rectifying potassium channel KCNH2 (Homo sapiens) (Q12809 whole entry, looked up): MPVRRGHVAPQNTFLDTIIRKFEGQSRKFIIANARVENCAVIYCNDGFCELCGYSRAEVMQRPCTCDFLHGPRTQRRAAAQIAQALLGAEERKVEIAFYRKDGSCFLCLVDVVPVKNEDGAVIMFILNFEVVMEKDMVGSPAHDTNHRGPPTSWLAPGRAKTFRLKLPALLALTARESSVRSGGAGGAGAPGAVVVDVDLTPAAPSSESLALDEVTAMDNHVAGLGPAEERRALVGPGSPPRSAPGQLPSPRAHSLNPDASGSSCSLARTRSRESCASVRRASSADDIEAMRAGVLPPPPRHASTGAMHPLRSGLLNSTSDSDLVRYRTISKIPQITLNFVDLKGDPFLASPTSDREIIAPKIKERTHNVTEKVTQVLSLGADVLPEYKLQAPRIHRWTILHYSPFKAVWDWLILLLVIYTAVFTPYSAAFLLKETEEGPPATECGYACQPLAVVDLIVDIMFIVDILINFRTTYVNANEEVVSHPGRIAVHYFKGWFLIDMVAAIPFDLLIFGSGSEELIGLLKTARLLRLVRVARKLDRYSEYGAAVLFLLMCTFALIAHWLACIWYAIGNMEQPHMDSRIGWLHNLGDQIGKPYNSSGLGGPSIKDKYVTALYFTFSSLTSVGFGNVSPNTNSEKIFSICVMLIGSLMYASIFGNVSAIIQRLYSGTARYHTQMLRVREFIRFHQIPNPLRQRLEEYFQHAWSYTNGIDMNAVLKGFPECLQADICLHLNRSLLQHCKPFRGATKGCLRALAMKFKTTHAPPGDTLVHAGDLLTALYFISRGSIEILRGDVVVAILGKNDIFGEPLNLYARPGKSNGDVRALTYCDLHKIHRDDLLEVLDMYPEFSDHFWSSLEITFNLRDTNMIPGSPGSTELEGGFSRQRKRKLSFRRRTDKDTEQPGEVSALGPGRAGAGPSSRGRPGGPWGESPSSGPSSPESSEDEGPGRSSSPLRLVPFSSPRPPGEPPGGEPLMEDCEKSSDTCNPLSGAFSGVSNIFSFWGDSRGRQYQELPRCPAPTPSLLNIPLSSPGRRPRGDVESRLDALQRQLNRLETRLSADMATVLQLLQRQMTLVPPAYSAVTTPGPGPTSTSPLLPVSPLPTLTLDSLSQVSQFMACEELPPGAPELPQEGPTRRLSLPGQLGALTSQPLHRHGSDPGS
Method in brief: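 Membranes from CHO cells expressing human ERG; displacement of radioligand measured by filtration and scintillation after 0.75 h. Single-concentration duplicate screen at 25 uM, then concentration-response for actives; DMSO baseline.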

[10] = NVS_IC_rCaBTZCHL: NovaScreen (NVS) Ion Channel Assay for Calcium Channel, Type L, Benzothiazepine Site (CaBTZCHL) (AID 2283337)
Method in brief: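 Test chemicals were added to rat cortical membranes and incubated 1.5 h with a tritiated or iodinated radioligand for the benzothiazepine site. Bound ligand was separated by filtration and counted. Actives from the 25 uM duplicate screen were retested in concentration series.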

[11] = biological target: rat Glycine Receptor, Strychnine-sensitive (GlyRStrySens), Glra1 (gene 25674) (UniProt P07727); experiment: NVS_LGIC_rGlyRStrySens: NovaScreen (NVS) Ligand-Gated Ion Channel Assay for rat Glycine Receptor, Strychnine-sensitive (GlyRStrySens) (AID 2283341)
Chain of rat Glycine Receptor, Strychnine-sensitive (GlyRStrySens), Glra1 (gene 25674) (P07727 whole entry, looked up): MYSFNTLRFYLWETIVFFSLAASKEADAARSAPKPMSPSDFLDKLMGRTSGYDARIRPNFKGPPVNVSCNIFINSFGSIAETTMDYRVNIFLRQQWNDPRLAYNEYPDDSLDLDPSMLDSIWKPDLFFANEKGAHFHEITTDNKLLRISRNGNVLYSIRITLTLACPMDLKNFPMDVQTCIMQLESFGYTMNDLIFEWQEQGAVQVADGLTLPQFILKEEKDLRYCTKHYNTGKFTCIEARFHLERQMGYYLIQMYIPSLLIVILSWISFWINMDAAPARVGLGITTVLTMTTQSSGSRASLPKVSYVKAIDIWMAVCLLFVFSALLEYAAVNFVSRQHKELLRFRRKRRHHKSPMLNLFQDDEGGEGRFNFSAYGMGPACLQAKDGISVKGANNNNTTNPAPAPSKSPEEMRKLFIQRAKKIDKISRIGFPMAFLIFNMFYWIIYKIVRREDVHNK
Method in brief: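 Radioligand displacement on rat spinal cord membranes, 1 hr, filter scintillation read-out. Single-concentration duplicate screen at 25 uM; chemicals meeting threshold (e.g., 30% inhibition) rerun in concentration-response up to 50 uM. Loss of binding fitted versus DMSO.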

## OCC1CO1 (centres undefined)
NCBI gene 24521
  outcome: inactive

## CCC1(c2ccccc2)C(=O)N=C(O)NC1=O (centres undefined)
[1]
  outcome: inactive

## Nc1cc2c3c(c1)C(c1ccccc1)=N[C@@H](NC(=O)c1cccnc1)C(=O)N3CC2
[1]
  outcome: inactive
[2]
  outcome: inactive
[3]
  outcome: inactive

## CSC(C)(C)C=NO
[2]
  outcome: inactive
[4]
  outcome: inactive
NCBI gene 100848466
  outcome: inactive

## Nc1ccc(Cl)cc1
[5]
  outcome: inactive

## CC(Cc1ccc(OCC(=O)O)cc1)NCC(O)c1csc(C(F)(F)F)n1 (centres undefined)
[6]
  outcome: inactive

## c1ccc2c(c1)Nc1ccccc1S2
[7]
  outcome: inactive
[3]
  outcome: inactive

## O=P1(N(CCCl)CCCl)NCCCO1 (centres undefined)
[4]
  outcome: inactive

## CCCCCCCc1ccc(O)cc1
[8]
  outcome: inactive
[9]
  AC50: 0.766 µM (active)

## O=P(OCC(Br)CBr)(OCC(Br)CBr)OCC(Br)CBr (centres undefined)
[8]
  AC50: 6.63 µM (active)

## ClC(Cl)(Cl)c1ccccc1
[9]
  outcome: inactive

## CCCCOCCOP(=O)(OCCOCCCC)OCCOCCCC
[10]
  outcome: inactive

## CCCCC(CC)COP(=O)(Oc1ccccc1)Oc1ccccc1 (centres undefined)
[10]
  outcome: inactive

## Cc1ccc2c(c1N)C(=O)c1ccccc1C2=O
[10]
  outcome: inactive

## CC(C)Nc1ccc(Nc2ccccc2)cc1
[10]
  outcome: inactive

## c1ccc(OP(Oc2ccccc2)Oc2ccccc2)cc1
[11]
  outcome: inactive

## CCCCN(CCCC)SN(C)C(=O)Oc1cccc2c1OC(C)(C)C2
NCBI gene 100848466
  outcome: inactive

## CCOP(=S)(Oc1ccc([N+](=O)[O-])cc1)c1ccccc1 (centres undefined)
NCBI gene 100848466
  AC50: 10.4 µM (active)
